The structures appear in SMILES notation. About 79,000 compounds went through this panel and 15% of them were active in at least one assay; those are over-represented in the sample as a whole. Unmarked numbers belong to inactive results. The source made the active and inactive calls. Cut-off read from the data, not from the text of the source: active = growth inhibition above about 70%; inactive = the rest. Where a SMILES comes first, the peptide text is derived from it. [ ]: non-standard residue; d: D form. The star is where a group is joined. Hyp = O=C(O)[CH]1C[CH](O)CN1; Cbz = O=C(OCc1ccccc1)*

This test is described as follows: NCI Yeast Anticancer Drug Screen. Data for the bub3 strain (AID 167). The settings on record: S. cerevisiae bub3 mutant strain, at 50.0 µM, active compounds read high. As to the method:
Growth inhibition of yeast strains with defined genetic alterations is measured as a screen for potential anti-cancer activity. Selected strains with alterations in DNA damage repair or cell cycle control were exposed to compounds and growth inhibition was measured relative to vehicle treated controls. The strain used in this assay is bub3
On to `O=c1[nH]c(=O)c2ncn(-c3ccc(Cl)cc3)c2[nH]1`, for which the growth inhibition was -24.4%.

For `Fc1ccc(NC(=S)NCCN2CCCC2)cc1`, the growth inhibition was 12.8%.

As for `NC(=O)Cc1c[nH]c2ccccc12`, the growth inhibition is 33.4%.

Consider `O=C(O)/C=C(\Br)C(=O)O`, for which the growth inhibition is -5.4%.

As for `CN(N=O)c1c([N+](=O)[O-])cc2c(c1[N+](=O)[O-])Cc1ccccc1-2`, the growth inhibition was 14.7%.

Take `CC1(C)C(CC(=O)O)CC1C(=O)O` (stereo not given): the growth inhibition is -34.6%.

For `[B-]([C+]1CCCCC1)N1C=CC=CC1`, the growth inhibition is 4.95%.

`N#CNC(N)=Nc1ccc(Cl)cc1`: the growth inhibition is -19.6%.

In the case of `[O-]c1n[n+](Cc2ccc(Br)cc2)no1`, the growth inhibition is 18.4%.

As for `CC(C)CC1=C(O)c2ccccc2C(=O)C1=O`, the growth inhibition was 10.4%.

As for `NC(CCCO)C(=O)O` (stereo not given), the growth inhibition was -26.6%.

Take `O=C(OCc1ccc([N+](=O)[O-])cc1)N1c2ccccc2[C@@]23O[C@]24CCC[C@H]3C#C/C=C\C#C[C@H]14`: the growth inhibition was 9.85%.

With `CCCCCCCC/C=C\CCCCCCC(F)C(=O)O` (stereo not given), the growth inhibition was -11.8%.

Take `CCCCCCCCCCCCCC(=O)OC`: the growth inhibition was -1.4%.

Consider `COC1(OC)CC(CCl)OC1(OC)OC` (stereo not given), for which the growth inhibition was 3.15%.

`CCOC(=O)CCC(C(=O)OCC)c1nc2ccccc2[nH]c1=O` (stereo not given): the growth inhibition was 14.1%.

Consider `O=C(NCCc1ccccc1)c1ccc2ccccc2n1`, for which the growth inhibition is 87.5% (active).

Turning to `O=C(OCCCl)C1OC(n2cc(F)c(=O)[nH]c2=O)CC1O` (stereo not given), the growth inhibition is 2.55%.

For the molecule `CC(C)SC(=O)C[Si](C)(C)C`, the growth inhibition was 26.7%.

With `Nc1ncnc2c1ncn2CCOCC(O)CO` (stereo not given), the growth inhibition was -7.7%.

With `CC(=O)OC1CCC(OC(C)=O)[C@H]2[C@@H]1[C@@H]1S[C@H]2c2ccccc21` (stereo not given in full), the growth inhibition was 12.2%.

As to `NC(=O)CC(Nc1ncc2c(n1)-c1ccccc1OC2)C(=O)O` (stereo not given), the growth inhibition was -45.8%.

As for `CN(C)CCOC(=O)C(C)(C)Sc1ccc(Cl)cc1`, the growth inhibition is 0.4%.

With `CC(=O)Oc1cc(N(C)C)ccc1SC(Cl)(Cl)Cl`, the growth inhibition was 22.6%.

Turning to `O=C(O)Cn1cnc2c(=O)[nH]c(Nc3ccccc3)nc21`, the growth inhibition was 15.5%.

`CCCCOc1c(Cl)cc(Cl)cc1-c1ccccc1`: the growth inhibition is 18.5%.

`NNC(=O)C(=O)Nc1nccs1`: the growth inhibition is -5.3%.

Take `NC(=O)CNC(=O)C1CC(O)CN1C(=O)C1CCCN1C(=O)OCc1ccccc1` (stereo not drawn) (Cbz-Pro-[Hyp]-Gly-NH2; configuration not given here): the growth inhibition was 9.45%.

On to `CC1(C)S[C@@H]2[C@H](NC(=O)C3(N)CCCCC3)C(=O)N2[C@H]1C(=O)O`, for which the growth inhibition was -59.6%.

In the case of `COc1ccc(/C=C/c2ccc3ccccc3n2)cc1`, the growth inhibition was 9.45%.

With `OCCN(CCO)CCCNc1ccnc2cc(Cl)ccc12`, the growth inhibition was -12.8%.

With `CC1CCC(CCBr)CC1` (stereo not given), the growth inhibition was 0.9%.

In the case of `CCOC(=O)CN=NNc1ccccc1C(C)=O`, the growth inhibition is 3.05%.

Consider `Cc1cc2c(cc1[N+](=O)[O-])OCCO2`, for which the growth inhibition was -3.25%.

Turning to `CCOc1nc(C)cc(C(=O)OC)c1C#N`, the growth inhibition is 0.3%.

With `c1ccc(C(c2ccccc2)c2cc(-c3cc(C(c4ccccc4)c4ccccc4)[nH]n3)n[nH]2)cc1`, the growth inhibition is -11.6%.

`O=C1NC(=O)C(CCBr)N1` (stereo not given): the growth inhibition is -13.8%.

For the molecule `Cc1ccc(NC(=O)CCC(NS(=O)(=O)c2ccc(C)cc2)C(=O)O)cc1` (stereo not given), the growth inhibition is -1.1%.

As to `CC1OC(OCC2COC(O)(Oc3c(-c4ccc(O)c(O)c4)oc4cc(O)cc(O)c4c3=O)C(O)C2O)C(O)C(O)C1O` (stereo not given), the growth inhibition was 8.05%.

For the molecule `O=CNn1cn[nH]c1=S`, the growth inhibition is 8.75%.

For the origin of these results see PubChem BioAssay (NCI).
